# Screens as filed in PubChem BioAssay.
# Most compounds without a hit are left out; they make up all but 5.9% or so of the library.
# AHR activator – activates the human aryl hydrocarbon receptor; 320,000 compounds, 2.5% hits; activation, % at 5 µM; AHR-responsive luciferase reporter cells, luminescence; in the data active = activation above about 47%
# NR0B1 inh – NR0B1 (DAX1) inhibition. P51843. HEK293 Gal4-DAX1 luciferase reporter, luminescence. inhibition, % at 6.75 µM. 340,000 compounds, 0.99% hits. AID 504766;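 active = inhibition above the mean over all tested compounds plus 3 SD, cut at about 4.2% in these data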;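 also: inhibition shows as a rise in luminescence from relieved DAX1 repression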
# Target sequence (P51843 207-470 limits assumed): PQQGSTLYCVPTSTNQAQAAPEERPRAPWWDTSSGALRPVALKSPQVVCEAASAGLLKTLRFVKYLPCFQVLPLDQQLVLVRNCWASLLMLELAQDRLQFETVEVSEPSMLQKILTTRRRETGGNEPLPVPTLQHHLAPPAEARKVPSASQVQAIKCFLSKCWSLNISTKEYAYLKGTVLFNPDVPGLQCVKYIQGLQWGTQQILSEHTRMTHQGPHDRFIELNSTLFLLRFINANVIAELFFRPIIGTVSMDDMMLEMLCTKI
# HSP90 inh – inhibitors of HSP90 luciferase refolding in rabbit reticulocyte lysate; AID 1789; luciferase refolding luminescence, 3 h; inhibition, % at 5.6 µM; 290,000 compounds, 0.91% hits;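 active = inhibition above the screen-wide mean plus 3 SD, computed separately per campaign, cut at about 16% in these data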;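 also: inhibitors lower the luminescence because luciferase stays unfolded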
# HSF-1 act – increases HSF-1 driven luciferase reporter signal; activation, % at 9 µM; AID 504408; NIH3T3-HGL HSF-1 luciferase reporter, MG132, 8 h; 100% = twice DMSO control signal; 300,000 compounds, 1.7% hits;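 active = mean replicate activation of at least 50% with a set share of replicates each reaching 50%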
# GAA850 FXN act – increases GAA850 frataxin promoter reporter activity; 360,000 compounds, 0.56% hits; HEK293 lucGAA850 FXN promoter luciferase reporter, 24 h; percent of 10 µM SAHA response; activation, % at 6 µM;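 active = activation above the average of all compounds screened plus 3 SD, cutoff fixed separately per campaign, cut at about 7.5% in these data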
# HSF1 inhib – HSF1 inhibition; 300,000 compounds, 0.77% hits; NIH3T3-HGL HSE-luciferase, MG132-induced, luminescence 8 h; hits give low values; activity change, negative = inhibition, % at 7.5 µM (by protocol);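 active = more than half of replicate wells show activity change below -50%, luminescence cut by over half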;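 also: luciferase reports HSF-1 transcriptional activity via heat shock element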
# A number is an active result; . = inactive; / = not tested or not shown.
SMILES,AHR activator,NR0B1 inh,HSP90 inh,HSF-1 act,GAA850 FXN act,HSF1 inhib
Clc1ccc(-c2ccc(SCc3ccccn3)nn2)cc1,.,.,.,81,.,.
COc1ccccc1-c1ccc(/C=N/O)o1,.,/,.,.,.,.
CC1CCN(S(=O)(=O)c2cccc(S(=O)(=O)N3CCCC3)c2)CC1,.,.,.,.,.,.
CSc1ccc(-c2sc(Nc3cccc4ccccc34)n[n+]2-c2ccccc2)cc1,.,.,.,.,.,.
COc1ccc(-n2nnnc2SCC(=O)Nc2ccccc2N2CCOCC2)cc1OC,.,4.3,.,.,.,.
O=C1C2CC=CCC2C(=O)N1c1ccc(NCCc2ccccc2F)c([N+](=O)[O-])c1 (stereo not given),.,.,.,64,.,.
COc1cc(/C=N/Nc2ccc(F)cc2F)cc(OC)c1OC,70,.,.,.,.,.
CC(C)c1ccc(NC(=O)COC(=O)CC2CCCC2)cc1,.,.,/,/,.,/
CCc1cc2c(-c3ccccc3)cc(=O)oc2cc1OC(=O)c1cccs1,.,.,.,.,.,.
COc1ccc(-c2c(-c3ccc(OC)nc3)c3ccccc3n2C)cc1,63.3,.,/,/,.,/
COc1ccccc1C(=O)NCC(=O)OCC(=O)c1cccc2ccccc12,.,.,/,60,.,.
O=C(CSc1ncn[nH]1)NNC(=O)c1ccccc1,.,.,/,.,.,.
CCCCNC(=O)C1(C)CCCCN1C(=O)c1cncc(Br)c1 (stereo not given),/,/,/,/,.,/
CC1=C(C(=O)NC(C)CCc2ccccc2)C2(CCC(C)CC2)OC1=O (stereo not given),.,5.1,.,.,.,.
COc1ccc(NC(=O)CSCC(=O)Oc2c(OC)cccc2OC)cc1,.,.,/,.,.,.
CCc1cc2ccccc2nc1Cl,.,6.1,.,.,.,.
Clc1ccc(C2=NCCn3nc4ccccc4c32)cc1,79.2,.,/,.,.,.
Cc1c(C)c2c(C)nn(-c3ccccc3)c2[nH]c1=O,96.2,.,.,.,.,.
Cn1c2ccccc2c2n[nH]c(=S)nc21,75,.,.,.,.,.
O=C(NCc1cccnc1)c1cc(C2CCCCN2C(=O)c2ccc3c(c2)CCO3)on1 (stereo not given),/,/,/,/,.,/
COc1ccc(N2CCN(C(=S)NC(=O)c3cccs3)CC2)c([N+](=O)[O-])c1,.,.,.,.,.,.
O=C(O)CCC(=O)Nc1ccccc1C(=O)N1CCN(c2ccc(Cl)cc2)CC1,.,6.8,.,.,.,.
CC(=O)Nc1ccc(S(=O)(=O)N2CCN(c3ncccn3)CC2)cc1,.,6.0,.,.,.,.
COCCn1c(/C=C/c2ccccc2)nc2ccccc21,.,.,.,.,.,.
CCc1ccc2c(c1)C1(NN=C(c3ccc(C)cc3)S1)C(=O)N2 (stereo not given),54.6,.,.,.,.,.
SMILES,AHR activator,NR0B1 inh,HSP90 inh,HSF-1 act,GAA850 FXN act,HSF1 inhib
O=C(Nc1nc2ccccc2[nH]1)C1CC1,.,.,.,.,.,.
COc1cc(C(C[N+](=O)[O-])c2c(C)cc3ccccn23)ccc1O (stereo not given),.,4.4,.,.,.,.
Cc1cc(OCC(=O)OC(C)C(=O)NC2CC2)c(C(C)C)cc1Cl (stereo not given),/,.,/,/,.,/
COc1cccc(C(=O)OCC(=O)Nc2nnc(-c3ccccc3)o2)c1,.,5.3,/,.,.,.
CC(=O)Nc1ccc(N(C(=O)Cc2cccs2)C(C(=O)NC2CCCC2)c2ccncc2)cc1 (stereo not given),.,.,.,.,.,.
ClC1(Cl)CC1CSc1nc2ccccc2[nH]1 (stereo not given),.,.,.,.,.,.
CN(C1=C(NC(=O)c2ccccc2)C(=O)c2ccccc2C1=O)C1CCS(=O)(=O)C1 (stereo not given),.,.,.,66.0,.,.
Cn1c(=N)n(CC(=O)c2ccc(Br)cc2)c2ccccc21,55,4.9,/,.,.,.
CCOc1ccc(C(=O)N2CCCC2)cc1,.,.,.,.,.,.
CCc1cc2c3c(c(=O)oc2cc1O)CCCC3,76,.,.,.,.,.
COc1ccc(-c2nc3ccccc3o2)cc1NC(=O)c1ccc(Br)o1,77,.,.,.,.,.
CCc1ccc(NC(=O)c2cnn(-c3ccccc3)c2C)cc1,.,.,.,57,.,.
CC1(C)Cc2c(sc(NC(=O)Nc3ccccc3)c2C(N)=O)CO1,.,5.1,.,.,.,.
COc1ccc(C/C(C)=N/Nc2nc(C)cc(=O)[nH]2)cc1,.,.,.,.,.,.
Cc1noc(C)c1C(=O)Nc1ccccc1N1CCCC1,.,.,/,/,.,/
CCCN1Cc2cccc(C(=O)Nc3ccc4c(c3)OCCO4)c2C1=O,.,4.6,.,.,.,.
O=C1c2cccc3cccc(c23)C(=O)N1CCN1CCN(C(=S)Nc2ccc(F)cc2)CC1,106.1,/,.,.,/,.
O=C(NCc1ccc(F)cc1)c1ccc2c(=O)n3c(nc2c1)CCCCC3,.,5.0,.,.,.,.
Cc1noc(C)c1NC(=O)N(C)C[C@@H]1Oc2ncc(Br)cc2C(=O)N([C@@H](C)CO)C[C@@H]1C,/,.,/,/,.,/
C=CCN1C(=O)c2ccc(C(=O)NCCOc3ccccc3F)cc2C1=O,.,.,/,.,.,.
O=C(Oc1ccc(Br)cc1C(=O)/C=C/c1ccccc1F)c1ccco1,56.5,.,.,.,.,.
Cc1nccc(-c2ccc3c(c2)OCO3)n1,58,.,.,.,.,.
CNC(=O)/C(C#N)=C/c1c(N2CCCCCC2)nc2c(C)cccn2c1=O,.,.,.,.,.,.
O=C1C(Cc2ccccc2)Nc2ncnc(N3CCc4ccccc4C3)c2N1Cc1ccc(Cl)cc1 (stereo not given),.,.,/,.,.,.
CCOc1ccccc1NC(=O)c1ccccc1NC(=O)c1ccco1,70.3,.,.,.,.,.
SMILES,AHR activator,NR0B1 inh,HSP90 inh,HSF-1 act,GAA850 FXN act,HSF1 inhib
NC(=O)c1c(NC(=O)c2ccncc2)sc2c1CCCC2,.,.,.,.,.,.
O=C(CSc1ccccc1)Nc1cc(S(=O)(=O)N2CCOCC2)ccc1N1CCOCC1,.,4.3,.,.,.,.
CC(=O)c1ccc(N(CC(=O)NC2CCCCC2)C(=O)CNC(=O)c2ccco2)cc1,.,.,.,.,.,.
COc1c2ccoc2c(OC)c2oc(=O)ccc12,.,.,/,.,.,.
COc1ccc(-c2nc(CN3CCN(C(=O)c4ccco4)CC3)c(C)o2)c(OC)c1C,.,.,.,.,.,.
COc1ccc(S(=O)(=O)Nc2ccc(Cl)cn2)cc1,.,.,.,.,.,.
Oc1c(CN2CCCC(C(F)(F)F)C2)cc(Cl)c2ccccc12 (stereo not given),.,.,.,.,.,.
CS(=O)(=O)Nc1ccc2c(c1)[C@@H]1C[C@@H](CC(=O)NCc3cccnc3)O[C@H](CO)[C@@H]1O2,/,.,/,/,.,/
COc1ccc2c(=O)c(-c3ccc(C)cc3)c(-c3ccccc3)oc2c1,/,.,/,/,.,/
